# Data from PubChem BioAssay (NCATS).
# Experiments:
# [1] = qHTS profiling of the MIPE4 collection as inhibitors of Plasmodium falciparum (3D7) proliferation (AID 743344);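 further: scaled between DMSO vehicle wells and 0.29 µM artemisinin as full inhibition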; conditions: P. falciparum 3D7 in erythrocytes, SYBR Green DNA fluorescence, 72 h; at 28.5 µM unless noted
# Summary of the method: (§1)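 Erythrocytes infected with P. falciparum (0.3% parasitemia, 2.5% hematocrit) incubated with compounds 72 h at 37 C, 5% CO2. Lysis with saponin/Triton buffer containing SYBR Green I, overnight at room temperature in the dark; DNA fluorescence (485/535 nm) normalised to 0.29 uM artemisinin and DMSO.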
# [2] = qHTS profiling of the MIPE4 collection as inhibitors of Plasmodium falciparum (DD2) proliferation (AID 743345); conditions: P. falciparum Dd2 in erythrocytes, SYBR Green DNA, 72 h; at 28.5 µM unless noted
# Summary of the method: as §1
SMILES,"parasite growth, % of DMSO control [1] [%]","parasite growth remaining, % of DMSO control (lower = more inhibition) [2] [%]"
Clc1ccc(COC(Cn2ccnc2)c2ccc(Cl)cc2Cl)cc1 (stereo not given),5.45,6.85
CC1(C)S[C@H]2[C@H](NC(=O)[C@@H](N)c3ccc(O)cc3)C(=O)N2[C@@H]1C(=O)O,7.42,103
c1ccc2c(Cc3c[nH]c4ccccc34)c[nH]c2c1,22.8,60.6
C[C@H](NC(=O)C(=O)Nc1ccccc1C(C)(C)C)C(=O)N[C@@H](CC(=O)O)C(=O)COc1c(F)c(F)cc(F)c1F,73.8,107
CC(C)(C)Cn1c(N)nc2ccc(-c3[nH]c(C(C)(C)C)nc3-c3ccc(F)cc3)nc21,11,9.48
